Experiment [1] addresses Rap guanine nucleotide exchange factor 3 (Homo sapiens) (UniProt O95398). Put plainly: Confirmatory qHTS for antagonist of cAMP-regulated guanine nucleotide exchange factor 3 (EPAC1) (AID 1645880). Further: nearly all actives have a fitted effect of over 55% in size. Further: potency means the concentration at half of the fitted maximal effect. Particulars: EPAC1 Rap1B-BODIPY-GDP exchange, fluorescence; series mostly up to 115 µM. In a few lines:
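Nucleotide exchange uses 100 nM EPAC1, 250 nM RAP1B-BODIPY-GDP and 50 uM GDP, with compounds in a concentration-titration series. After 5 min at room temperature, fluorescence (480 nm ex/540 nm em) is read every 5 min for 30 min. Data are normalized to control ATA and DMSO.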

For experiment [2] the target is unchanged. In words: Confirmatory qHTS for agonist of cAMP-regulated guanine nucleotide exchange factor 3 (EPAC1) (AID 1645881).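 Further: EPAC1 catalysed release of BODIPY-GDP from Rap1B seen as fluorescence loss; 100% = effect of cAMP agonist control; nearly all actives have a fitted effect of over 75% in size.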 Particulars: EPAC1 Rap1B BODIPY-GDP exchange fluorescence; series mostly up to 154 µM.
Experiment [3] addresses Rap guanine nucleotide exchange factor 4 (Homo sapiens) (UniProt Q8WZA2). Put plainly: Confirmatory qHTS for agonist of cAMP-regulated guanine nucleotide exchange factor 4 (EPAC2) (AID 1645884).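 Further: nucleotide exchange releases bodipy-GDP from Rap1 and this lowers its fluorescence; on the % scale 0 is the no-effect control and ±100 the full control effect; nearly all actives have a fitted effect of over 65% in size.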 Particulars: EPAC2 GEF activity, Rap1B-BODIPY-GDP fluorescence; series mostly up to 154 µM.
Experiment [4] has the same target. In words: Confirmatory qHTS for antagonist of cAMP-regulated guanine nucleotide exchange factor 4 (EPAC2) (AID 1645885). Further: nearly all actives have a fitted effect of over 25% in size. Further: potency means the concentration at half of the fitted maximal effect. On activity change, negative = inhibition: on the % scale 0 is the no-effect control and ±100 the full control effect. Particulars: EPAC2 Rap1B-BODIPY-GDP exchange fluorescence, biochemical; series mostly up to 12.7 µM. A general note: Quantitative high-throughput screening tests each substance at several concentrations.
The target in experiment [5] is Rap guanine nucleotide exchange factor 3 (Homo sapiens) (UniProt O95398). Put plainly: Counterscreen qHTS for antagonist of cAMP-regulated guanine nucleotide exchange factor 3 (EPAC1) (AID 1645888).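 Further: fluorescence loss as bound BODIPY-GDP is released from Rap1B; % of control where 0% means no effect.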 Particulars: Rap1B-BODIPY-GDP nucleotide exchange, fluorescence; series mostly up to 154 µM. An outline of the steps:
(§1)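 Measured: fluorescence of BODIPY-GDP bound to Rap1B, which falls as exchange proceeds. Conditions include 50 uM competing GDP, 5 and 30 min reads, and a later cAMP challenge for antagonist detection.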
On the technique in general: The purpose of a counterscreen is to sort out artefacts and off-target activity.

The target is the same in experiment [6]. Put plainly: Counterscreen qHTS for agonist of cAMP-regulated guanine nucleotide exchange factor 3 (EPAC1) (AID 1645889). Further: % of control where 0% means no effect; nearly all actives have a fitted effect of over 40% in size. Particulars: EPAC1 Rap1B-BODIPY-GDP exchange, fluorescence; series mostly up to 154 µM. An outline of the steps:
as §1

Experiment [7] deals with Cytochrome P450 1A2 (Homo sapiens) (UniProt P05177). In words: p450-cyp1a2 (AID 410; calls by dose curve; further: potency means the concentration at half of the fitted maximal effect). The settings on record: recombinant CYP1A2, luciferin-ME demethylation, luminescence; series mostly up to 25.6 µM. In a few lines: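 Luminescent readout of luciferin formed from Luciferin-ME by human CYP1A2; data normalized against complete inhibition by 57 uM furafylline. Enzyme 20nM, substrate 100uM at Km, 100mM KPO4 buffer, 60 min reaction at room temperature.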
Cytochrome P450 1A2 (Homo sapiens), sequence (P05177 whole entry, looked up): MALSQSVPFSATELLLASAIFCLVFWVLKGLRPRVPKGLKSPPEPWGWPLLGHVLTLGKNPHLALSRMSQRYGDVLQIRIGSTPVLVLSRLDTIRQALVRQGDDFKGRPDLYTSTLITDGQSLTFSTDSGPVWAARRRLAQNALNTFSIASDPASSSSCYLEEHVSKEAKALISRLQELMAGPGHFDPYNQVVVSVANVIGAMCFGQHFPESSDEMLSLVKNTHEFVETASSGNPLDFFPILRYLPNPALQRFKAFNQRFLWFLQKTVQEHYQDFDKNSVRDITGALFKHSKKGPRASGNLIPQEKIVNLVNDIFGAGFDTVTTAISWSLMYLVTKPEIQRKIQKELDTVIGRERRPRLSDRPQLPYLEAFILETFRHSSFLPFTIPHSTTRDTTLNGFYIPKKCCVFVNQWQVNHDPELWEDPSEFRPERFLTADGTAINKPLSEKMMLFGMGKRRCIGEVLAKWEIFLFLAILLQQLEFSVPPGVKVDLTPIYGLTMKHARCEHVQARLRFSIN

Experiment [8] addresses Glucocorticoid receptor (Homo sapiens) (UniProt P04150). In words: GR-EFC Redistribution (AID 451; calls by dose curve; further: potency means the concentration at half of the fitted maximal effect). The settings on record: CHO-K1 GR-EFC translocation, beta-gal luminescence, 2 h. An outline of the steps:
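CHO-K1 cells stably expressing nuclear-localized β-gal enzyme acceptor and GR fused C-terminally to the enzyme donor fragment; ligand-driven nuclear translocation restores β-gal by complementation. Compounds titrated up to 46 uM final, 2 h at 37 °C; luminescence read.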

The target of experiment [9] is DNA dC->dU-editing enzyme APOBEC-3G (Homo sapiens) (UniProt Q9HC16). Put plainly: qHTS for inhibitors of Vif-A3G interactions: Validation (AID 588379). Further: 0% is about no effect. Particulars: Vif-A3G protein interaction assay; series mostly up to 46.1 µM. An outline of the steps:
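HeLa cells stably expressing Vif and A3G-eYFP, 700 cells/well, incubated overnight at 37 deg C, then exposed to compound overnight at 37 deg C. Inhibition of Vif-mediated degradation read as increased yellow fluorescence (Ex 488/Em 500-530) by laser-scanning cytometry.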

We go through 28 compounds from PubChem BioAssay (NCATS).

A number with no mark means an inactive call. Results filed as inconclusive are left out. The source made the active and inactive calls. Unless noted, the call rests on the fitted dose curve; in most records, active means well fitted curve in the direction sought with a large enough effect; inconclusive means small, poorly fitted or top-dose-only effect, or another doubt; inactive means no such curve, though single readings can be large; an effect the other way counts as inactive or inconclusive. Where only a bound is given, the exact number is not on record here.

Rap guanine nucleotide exchange factor 4 (Homo sapiens), sequence (Q8WZA2 whole entry, looked up): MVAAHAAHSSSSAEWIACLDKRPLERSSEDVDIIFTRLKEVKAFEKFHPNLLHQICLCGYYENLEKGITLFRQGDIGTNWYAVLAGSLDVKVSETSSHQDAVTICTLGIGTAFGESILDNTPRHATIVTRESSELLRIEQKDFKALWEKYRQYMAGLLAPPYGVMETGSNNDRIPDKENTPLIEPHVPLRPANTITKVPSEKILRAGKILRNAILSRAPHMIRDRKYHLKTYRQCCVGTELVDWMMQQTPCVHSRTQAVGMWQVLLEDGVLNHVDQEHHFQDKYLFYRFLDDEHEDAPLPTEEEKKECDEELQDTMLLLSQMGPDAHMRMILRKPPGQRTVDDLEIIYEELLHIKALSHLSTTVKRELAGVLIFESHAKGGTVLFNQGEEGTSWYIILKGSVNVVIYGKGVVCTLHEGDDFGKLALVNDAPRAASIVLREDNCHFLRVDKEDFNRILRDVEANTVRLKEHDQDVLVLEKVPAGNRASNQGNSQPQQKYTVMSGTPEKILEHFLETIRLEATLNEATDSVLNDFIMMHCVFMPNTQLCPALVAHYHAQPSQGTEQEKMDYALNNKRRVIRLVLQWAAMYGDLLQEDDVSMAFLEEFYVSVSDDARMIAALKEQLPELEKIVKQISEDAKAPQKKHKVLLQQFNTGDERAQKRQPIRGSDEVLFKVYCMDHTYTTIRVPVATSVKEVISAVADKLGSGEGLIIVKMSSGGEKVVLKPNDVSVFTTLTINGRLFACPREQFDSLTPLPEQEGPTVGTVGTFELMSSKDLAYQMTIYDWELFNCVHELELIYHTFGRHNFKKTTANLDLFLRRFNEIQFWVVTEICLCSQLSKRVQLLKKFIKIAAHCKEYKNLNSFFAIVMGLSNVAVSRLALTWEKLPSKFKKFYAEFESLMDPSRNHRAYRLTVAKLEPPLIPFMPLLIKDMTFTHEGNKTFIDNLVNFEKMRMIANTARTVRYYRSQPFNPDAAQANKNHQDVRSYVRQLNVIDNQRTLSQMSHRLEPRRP
Rap guanine nucleotide exchange factor 3 (Homo sapiens), sequence (O95398 whole entry, looked up): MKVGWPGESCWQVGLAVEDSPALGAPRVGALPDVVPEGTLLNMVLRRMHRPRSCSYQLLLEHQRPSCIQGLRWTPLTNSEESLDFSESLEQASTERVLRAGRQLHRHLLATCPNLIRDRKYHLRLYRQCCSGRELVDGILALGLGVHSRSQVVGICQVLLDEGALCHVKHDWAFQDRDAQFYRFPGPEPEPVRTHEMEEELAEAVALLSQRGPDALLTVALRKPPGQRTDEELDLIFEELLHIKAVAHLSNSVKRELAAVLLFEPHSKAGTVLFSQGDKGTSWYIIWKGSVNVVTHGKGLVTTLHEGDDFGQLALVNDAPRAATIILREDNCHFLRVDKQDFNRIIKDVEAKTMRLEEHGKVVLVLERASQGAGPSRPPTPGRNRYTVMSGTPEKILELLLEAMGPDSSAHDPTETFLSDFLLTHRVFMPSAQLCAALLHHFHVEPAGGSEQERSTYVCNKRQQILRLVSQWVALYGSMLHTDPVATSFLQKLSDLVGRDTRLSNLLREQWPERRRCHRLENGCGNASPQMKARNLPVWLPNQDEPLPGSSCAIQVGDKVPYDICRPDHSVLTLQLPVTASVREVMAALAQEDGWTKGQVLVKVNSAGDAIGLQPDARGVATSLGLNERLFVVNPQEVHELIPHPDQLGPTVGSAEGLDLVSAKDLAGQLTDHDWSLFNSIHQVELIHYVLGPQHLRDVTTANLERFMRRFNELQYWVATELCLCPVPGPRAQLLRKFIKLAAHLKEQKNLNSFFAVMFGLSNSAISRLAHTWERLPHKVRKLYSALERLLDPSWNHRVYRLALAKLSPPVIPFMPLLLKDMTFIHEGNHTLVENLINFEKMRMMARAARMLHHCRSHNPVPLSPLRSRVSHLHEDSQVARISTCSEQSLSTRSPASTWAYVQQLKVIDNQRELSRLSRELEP
Glucocorticoid receptor (Homo sapiens), sequence (P04150 whole entry, looked up, the tested form may be a part): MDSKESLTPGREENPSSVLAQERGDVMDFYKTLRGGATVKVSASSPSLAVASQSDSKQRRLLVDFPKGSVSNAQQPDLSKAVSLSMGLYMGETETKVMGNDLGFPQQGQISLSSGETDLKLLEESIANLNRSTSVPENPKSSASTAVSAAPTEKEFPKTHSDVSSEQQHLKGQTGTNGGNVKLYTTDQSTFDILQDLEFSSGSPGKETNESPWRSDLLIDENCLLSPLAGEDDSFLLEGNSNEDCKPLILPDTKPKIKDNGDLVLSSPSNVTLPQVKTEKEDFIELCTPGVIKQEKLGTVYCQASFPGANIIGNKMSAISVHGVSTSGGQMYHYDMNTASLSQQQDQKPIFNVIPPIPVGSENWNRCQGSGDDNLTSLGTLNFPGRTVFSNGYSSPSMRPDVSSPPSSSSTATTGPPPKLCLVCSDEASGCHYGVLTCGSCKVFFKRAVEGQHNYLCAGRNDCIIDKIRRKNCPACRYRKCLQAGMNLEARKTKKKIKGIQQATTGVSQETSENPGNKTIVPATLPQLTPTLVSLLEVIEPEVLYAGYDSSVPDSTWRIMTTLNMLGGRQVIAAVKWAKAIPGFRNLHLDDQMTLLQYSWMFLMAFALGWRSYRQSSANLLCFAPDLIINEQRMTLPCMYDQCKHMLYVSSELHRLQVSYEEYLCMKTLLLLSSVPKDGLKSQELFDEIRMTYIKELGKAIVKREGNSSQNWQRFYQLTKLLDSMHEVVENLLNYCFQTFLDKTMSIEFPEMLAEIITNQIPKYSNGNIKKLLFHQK
DNA dC->dU-editing enzyme APOBEC-3G (Homo sapiens), sequence (Q9HC16 whole entry, looked up): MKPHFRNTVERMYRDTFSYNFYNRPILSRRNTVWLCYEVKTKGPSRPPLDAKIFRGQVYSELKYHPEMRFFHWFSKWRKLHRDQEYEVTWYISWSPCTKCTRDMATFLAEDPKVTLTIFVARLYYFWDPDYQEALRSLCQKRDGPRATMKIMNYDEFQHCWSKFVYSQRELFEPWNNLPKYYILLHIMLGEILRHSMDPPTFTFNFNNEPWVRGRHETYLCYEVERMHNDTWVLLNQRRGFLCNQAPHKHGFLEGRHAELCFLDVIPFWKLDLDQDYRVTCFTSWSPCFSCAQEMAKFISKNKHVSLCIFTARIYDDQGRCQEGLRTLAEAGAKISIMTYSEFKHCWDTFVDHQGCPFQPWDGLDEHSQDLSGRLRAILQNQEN

In the case of `CCOC(=O)c1ccc(NC(=O)CSc2nc(=O)n3cccc(C)c3n2)cc1`, the Potency entry in experiment [1], in [2], in [3], in experiment [4], in experiment [5] and in experiment [6] was “inactive” each time.
In the case of `CS/C(N)=N/N=C/c1c(O)ccc2ccccc12`, the Potency in experiment [1] was 21.3 µM (active). In addition, the Potency result in experiment [2], in experiment [3], in experiment [4], in experiment [5] and in [6] was “inactive” throughout.
With `Cc1ccc(NC(=O)COC(=O)Cn2c(C)csc2=O)c([N+](=O)[O-])c1`, the Potency entry in experiment [1], in experiment [2], in experiment [3], in experiment [4], in [5] and in [6] was “inactive” throughout.
With `COc1cccc2c(N/N=C/c3ccco3)cc(C)nc12`, the Potency result in experiment [1], in experiment [2], in experiment [3], in experiment [4], in experiment [5] and in experiment [6] was “inactive” throughout.
In the case of `CC(C)OC(=O)c1c(-c2ccccc2)c(-c2ccccc2)nn(C)c1=O`, the Potency result in [1], in [2], in experiment [3], in experiment [4], in experiment [5] and in experiment [6] was “inactive” each time.
On to `CC(C)CCNC1c2ccccc2C(=O)N1Cc1ccccc1` (configuration not stated), for which the Potency entry in experiment [1], in [2] and in [4] was “inactive” throughout. Further, the activation in [3] was 11.2% [at 17.1 µM, percent relative to cAMP agonist control]; in [6], 2.24% [at 30.8 µM]. Also, in experiment [5], the activity change, negative = inhibition was -10.7% [at 30.8 µM].
With `CC(C)c1ccc(N(C(=O)c2csnn2)C(C(=O)NC(C)(C)C)c2cccnc2)cc1` (configuration not stated), the Potency entry in experiment [1], in [2], in experiment [3], in experiment [4], in experiment [5] and in experiment [6] was “inactive” in each case.
For `Cc1ccc(S(=O)(=O)/N=C2/NC(=O)/C(=C\c3cc(Br)cc(Br)c3O)S2)cc1`, the Potency in experiment [1] is 16.9 µM (active). In addition, the Potency result in experiment [2], in experiment [3], in experiment [4], in experiment [5] and in experiment [6] was “inactive” throughout.
As for `CC(C)CC(C(=O)NC1CCCCC1)N(Cc1ccccc1)C(=O)c1snc(C(N)=O)c1N` (configuration not stated), the Potency result in [1], in [2] and in experiment [4] was “inactive” in each case. The activation in experiment [3] is 1.37% [at 17.1 µM, percent relative to cAMP agonist control]; in [6] it was 19% [at 30.8 µM]. In addition, the activity change, negative = inhibition in [5] is -17.8% [at 30.8 µM].
On to `CCCCNC(=O)Cn1nc(N2CCN(c3ccccc3OC)CC2)ccc1=O`, for which the Potency entry in experiment [1], in [2], in experiment [3], in experiment [4], in experiment [5] and in [6] was “inactive” in each case.
Consider `CC(=O)c1c(C(C)=O)c(C)n(-c2nc(-c3ccccc3)c(C)s2)c1C`, for which the Potency result in [1], in [2], in [3], in experiment [4], in experiment [5] and in experiment [6] was “inactive” throughout.
With `c1ccc2c(c1)oc1c(-c3ccc4nccn4c3)cccc12`, the Potency entry in experiment [1], in experiment [2] and in experiment [4] was “inactive” throughout. In addition, the activation is 0% [at 17.1 µM, percent relative to cAMP agonist control] in experiment [3] and 14.4% [at 30.8 µM] in experiment [6]. In experiment [5], the activity change, negative = inhibition is -16.8% [at 30.8 µM].
For `Nc1nc(CSc2nnnn2-c2ccc(Cl)cc2)nc(N2CCOCC2)n1`, the Potency entry in experiment [1], in experiment [2] and in experiment [4] was “inactive” each time. Also, the activation is 5.65% [at 17.1 µM, percent relative to cAMP agonist control] in experiment [3] and 8.16% [at 30.8 µM] in experiment [6]. In addition, the activity change, negative = inhibition in experiment [5] was 9.77% [at 30.8 µM].
In the case of `CCC(C)NC(=O)Cn1c(=O)n(CCCCCC(=O)Nc2ccccc2)c(=O)c2sccc21` (configuration not stated), the Potency entry in experiment [1], in experiment [2], in experiment [3], in experiment [4], in experiment [5] and in experiment [6] was “inactive” throughout.
Consider `Nc1nnc(-c2cccc(F)c2)s1`, for which the Potency result in experiment [1], in [2], in experiment [3], in [4], in experiment [5] and in [6] was “inactive” in each case.
With `CC(C)Sc1nc2sccc2c(=O)n1-c1ccccc1`, the Potency entry in experiment [1], in [2], in experiment [3], in experiment [5] and in experiment [6] was “inactive” throughout. The Potency in experiment [4] is 42.6 µM (active).
For `CC(C(=O)Nc1ccccc1-c1ccccc1)N1CCN(C(=O)c2ccccc2)CC1` (configuration not stated), the Potency entry in experiment [1], in experiment [2] and in experiment [4] was “inactive” in each case. The activation in [3] is 12.7% [at 17.1 µM, percent relative to cAMP agonist control]; in [6], 29% [at 30.8 µM]. For the same compound, the activity change, negative = inhibition in experiment [5] was 16.7% [at 30.8 µM].
As for `O=C1O/C(=C/c2ccccc2)N=C1c1ccccc1`, the Potency result in experiment [1], in experiment [2], in experiment [3], in experiment [4], in experiment [5] and in experiment [6] was “inactive” each time.
As for `CC(=O)N(/N=C1/C(=O)Nc2ccccc21)c1ccccc1`, the Potency in [1] was 67.5 µM (active). For the same compound, the Potency result in experiment [2], in experiment [3] and in [5] was “inactive” in each case.
With `O=C(Nc1ccc(F)cc1F)C1CCN(c2ncccn2)CC1`, the Potency result in experiment [1], in [2], in [3], in experiment [4] and in [6] was “inactive” each time.
Consider `Fc1cccc(Cc2c(-c3ccccc3)nc3ccc(Cl)cn23)c1`, for which the Potency result in [1], in [2], in experiment [3], in [4], in experiment [5] and in experiment [6] was “inactive” each time.
On to `COc1ccc(C(=O)c2ccccc2)c2c(O)ccc(C(=O)c3ccccc3)c12`, for which the Potency result in [1], in [2], in experiment [3], in [4] and in experiment [6] was “inactive” in each case.
Take `O=C(Cn1cnc2scc(-c3cccc([N+](=O)[O-])c3)c2c1=O)NCc1ccco1`: the Potency in experiment [1] is 37.9 µM (active). The Potency entry in experiment [2], in experiment [3], in experiment [4], in experiment [5] and in experiment [6] was “inactive” each time.
With `CCS(=O)(=O)N1CCCC(C(=O)NCCCN(C)Cc2ccccc2)C1` (configuration not stated), the Potency entry in experiment [1], in experiment [2], in experiment [3], in experiment [4], in experiment [5] and in experiment [6] was “inactive” each time.
As for `COc1cc(OC)nc(Oc2cccc(Cl)c2C)n1`, the Potency entry in experiment [1], in [2], in experiment [3], in experiment [4] and in experiment [6] was “inactive” throughout.
Take `COc1cccc(CC(=O)Nc2ccc(S(=O)(=O)Nc3nccs3)cc2)c1`: the Potency result in [1], in experiment [2] and in experiment [4] was “inactive” throughout. For the same compound, the activation was -3.47% [at 17.1 µM, percent relative to cAMP agonist control] in [3] and 9.39% [at 30.8 µM] in [6]. Also, the activity change, negative = inhibition in [5] was -17.8% [at 30.8 µM].
`O=S(=O)(NCc1ccccc1)c1ccc(S(=O)(=O)N(Cc2cccs2)CC2CCCO2)cc1` (configuration not stated): the Potency result in experiment [1], in [2], in [3], in experiment [4] and in experiment [6] was “inactive” each time.
Turning to `COc1c(-c2ccccc2)oc2c(ccc3occc32)c1=O`, the Potency in experiment [7] is 0.0251 µM (active); in experiment [8], above 46 µM. The call in experiment [9] was inactive. For the same compound, the Potency result in experiment [1], in [2] and in experiment [3] was “inactive” throughout.
